Compounds without any hit were thinned out: in the full panel of roughly 83,000, 20% have a hit.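 Values shown are percent growth following 48 h exposure of cells in 96-well plates to a single concentration of compound; below 10 was considered active.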 Values without a mark were called inactive. Calls of active or inactive are those of the source. *1 amine or outer side, *2 acyl side, *3 side chain or, on linkers, in order; H or OH if unused. Where a SMILES comes first, the peptide text is derived from it. Bridges are numbered along the chain shown (N, C = ends). Roman numbers before positions name the chains, in order. [ ]: non-standard residue; d: D form. Actinocin(1to9) = Cc1c2oc3c(C)ccc(C(=O)[*:2])c3nc-2c(C(=O)[*:1])c(N)c1=O; NMeV = CN[CH](C(=O)O)C(C)C; Sar = CNCC(=O)O

The values that follow come from PubChem BioAssay (NCI).

Some test systems named below: NCI-H23 lung; NCI-H226 lung; NCI-H322M lung; HOP-62 NSCLC; NCI-H460 lung; HOP-92 NSCLC; NCI-H522 lung; A549/ATCC NSCLC; 786-0 renal; COLO 205 colon; DU-145 prostate; K-562 leukemia; MALME-3M melanoma; MDA-MB-231 breast; RXF 393 renal; SF-268 CNS; SF-295 CNS; SF-539 CNS; UACC-257 melanoma; M14 melanoma.
What all share (test): NCI-60 one-dose screen, 48 h (100 = growth as untreated, 0 = no growth, -100 = all killed)
Details in all cases: 10 µM unless noted

For `CCC(C)C1NC(=O)C(NC(=O)c2c3nc4c(C(=O)NC5C(=O)NC(C(C)CC)C(=O)N6CCCC6C(=O)N(C)CC(=O)N(C)C(C(C)C)C(=O)OC5C)ccc(C)c4oc-3c(C)c(=O)c2N)C(C)OC(=O)C(C(C)C)N(C)C(=O)CN(C)C(=O)C2CCCN2C1=O` (centres undefined) (I: TIP[Sar][NMeV] / II: TIP[Sar][NMeV]; ester I:1-I:C, II:1-II:C; linker I:N-II:N via Actinocin(1to9); configuration not given here), the growth in the assay on NCI-H23 lung is -51.1% (active); in the assay on NCI-H226 lung it was -16% (active); in the assay with NCI-H322M lung, -2.5% (active); in the assay on HOP-62 NSCLC, -43.6% (active); in the assay with NCI-H460 lung it was -19.6% (active); in the assay with HOP-92 NSCLC, -16.6% (active). The growth in the assay with NCI-H522 lung was -45.5% (active); with A549/ATCC NSCLC, -15.2% (active); in the assay with 786-0 renal, -20.8% (active); in the assay with COLO 205 colon it was -67.6% (active); in the assay on DU-145 prostate, 15.5%; in the assay on K-562 leukemia, 1.13% (active). For the same compound, the growth in the assay on MALME-3M melanoma was -74.1% (active); in the assay with MDA-MB-231 breast it was -12.7% (active); with RXF 393 renal, 1.32% (active); in the assay with SF-268 CNS, -11.7% (active); in the assay with SF-295 CNS, -11.3% (active); in the assay on SF-539 CNS it was -36.9% (active). Besides, the growth in the assay with UACC-257 melanoma is -8.32% (active); in the assay on M14 melanoma it was -95.6% (active).

Turning to `O=C(O)c1cc2c(s1)C(=O)c1sccc1C2=O`, the growth in the assay on NCI-H23 lung was -41.9% (active); in the assay on NCI-H226 lung it was 103%; with NCI-H322M lung, 85.9%; in the assay with HOP-62 NSCLC, -89% (active); in the assay with NCI-H460 lung, 104%; in the assay with HOP-92 NSCLC, 54.4%. Further, the growth with NCI-H522 lung is -63.4% (active); in the assay with A549/ATCC NSCLC, 28.7%; in the assay on 786-0 renal it was 93.2%; in the assay on COLO 205 colon, 104%; in the assay with DU-145 prostate, -100% (active); in the assay with K-562 leukemia, -1.53% (active). Also, the growth is -98.9% (active) in the assay on MALME-3M melanoma; 75% in the assay with MDA-MB-231 breast; 34.2% with RXF 393 renal; 45.2% with SF-268 CNS; 57.4% in the assay with SF-295 CNS; -66.1% (active) with SF-539 CNS. In addition, the figures for the growth with UACC-257 melanoma and with M14 melanoma were 48.3% and -96.3% (active), respectively.

Take `CN(C)c1ccc(C(C#N)(c2ccccc2)c2ccc(N(C)C)cc2)cc1`: the growth with NCI-H23 lung was 54.2%; in the assay on NCI-H226 lung, 72.3%; in the assay on NCI-H322M lung, 86.8%; with HOP-62 NSCLC, 90.6%; in the assay with NCI-H460 lung, 50.8%; in the assay with HOP-92 NSCLC, 54.6%. Moreover, the growth was 82.2% with NCI-H522 lung; 49.9% in the assay on A549/ATCC NSCLC; 67.7% in the assay with 786-0 renal; 45.2% in the assay with COLO 205 colon; 60% in the assay with DU-145 prostate; 26.1% with K-562 leukemia. In addition, the growth was 69.9% in the assay on MALME-3M melanoma; 79.4% in the assay on MDA-MB-231 breast; 75.3% in the assay on RXF 393 renal; 58.9% with SF-268 CNS; 77.9% in the assay on SF-295 CNS; 16.1% with SF-539 CNS. For the same compound, the growth is 84.7% with UACC-257 melanoma and 55.2% in the assay with M14 melanoma.

Consider `COC1CC(C)C(OC)c2cc(O)cc(c2O)NC(=O)/C(C)=C/C=C\C(C)C(OC(N)=O)/C(C)=C\C(C)C1OC` (centres undefined), for which the growth is 39.4% in the assay with NCI-H23 lung; 47.8% in the assay with NCI-H226 lung; 54.1% in the assay with NCI-H322M lung; 37.9% in the assay with HOP-62 NSCLC; 9.42% (active) in the assay on NCI-H460 lung; 11.4% in the assay on HOP-92 NSCLC. The growth in the assay with NCI-H522 lung is -67.4% (active); in the assay on A549/ATCC NSCLC, 13.3%; in the assay on 786-0 renal it was 31.3%; in the assay on COLO 205 colon it was -0.179% (active); in the assay on DU-145 prostate, -29.7% (active); in the assay on K-562 leukemia, -58.6% (active). The growth with MALME-3M melanoma is 32.1%; in the assay with MDA-MB-231 breast, 32.4%; in the assay with RXF 393 renal, -20.5% (active); in the assay with SF-268 CNS, 63.1%; with SF-295 CNS it was -15.9% (active); in the assay with SF-539 CNS it was 6.34% (active). Moreover, the growth with UACC-257 melanoma was 14.4%.

For `CN1CCC(CN2c3ccccc3Sc3ccccc32)C1` (centres undefined), the growth in the assay with NCI-H23 lung is 88.9%; in the assay with NCI-H226 lung, 111%; in the assay with NCI-H322M lung, 86.3%; in the assay on HOP-62 NSCLC it was 91.5%; in the assay with NCI-H460 lung, 101%; in the assay with HOP-92 NSCLC it was -0.214% (active). Besides, the growth was 86.2% with NCI-H522 lung; 90.7% in the assay with A549/ATCC NSCLC; 69% in the assay with 786-0 renal; 84.6% in the assay on COLO 205 colon; 92.4% with DU-145 prostate; 38% with K-562 leukemia. In addition, the growth with MALME-3M melanoma is 79.8%; in the assay on MDA-MB-231 breast it was 59.5%; in the assay with RXF 393 renal, 91.4%; in the assay on SF-268 CNS it was 89.2%; with SF-295 CNS, 95.7%; in the assay with SF-539 CNS it was 86.3%. Besides, the growth in the assay on UACC-257 melanoma was 88.6%; in the assay with M14 melanoma it was 73.6%.

In the case of `CC1(C)CCCC2=C1C(=O)N(SC(Cl)(Cl)Cl)C2=O`, the growth was 101% in the assay on NCI-H23 lung; 93.6% in the assay with NCI-H226 lung; 101% in the assay with NCI-H322M lung; 98.2% in the assay on HOP-62 NSCLC; 109% in the assay with NCI-H460 lung; 89.5% in the assay with HOP-92 NSCLC. The growth with NCI-H522 lung is -73.2% (active); in the assay with A549/ATCC NSCLC it was 92.6%; in the assay on 786-0 renal, 95%; with COLO 205 colon, 69.8%; with DU-145 prostate, 102%; in the assay on K-562 leukemia, 43.1%. Also, the growth is 75.9% in the assay on MALME-3M melanoma; 95.9% in the assay with MDA-MB-231 breast; 90% in the assay with RXF 393 renal; 103% with SF-268 CNS; 84.5% in the assay with SF-295 CNS; 95.9% in the assay on SF-539 CNS. Moreover, the growth was 97.2% in the assay on UACC-257 melanoma and 93.6% with M14 melanoma.

Regarding `CCN1/C(=C/C(C)=C/c2sc3ccc4ccccc4c3[n+]2CC)Sc2ccc3ccccc3c21`, the growth is -65.5% (active) in the assay on NCI-H23 lung; -82.4% (active) in the assay on NCI-H226 lung; -97.8% (active) in the assay with NCI-H322M lung; -65.2% (active) in the assay on HOP-62 NSCLC; -90.5% (active) in the assay with NCI-H460 lung; -89.1% (active) in the assay on HOP-92 NSCLC. Moreover, the growth is -77.3% (active) with NCI-H522 lung; -76.8% (active) in the assay on A549/ATCC NSCLC; -88.5% (active) with 786-0 renal; -83.6% (active) with COLO 205 colon; -100% (active) in the assay on DU-145 prostate; -23.7% (active) in the assay on K-562 leukemia. Besides, the growth with MALME-3M melanoma was -87% (active); in the assay on MDA-MB-231 breast, -82.5% (active); in the assay with RXF 393 renal, -88.1% (active); with SF-268 CNS, -91.1% (active); in the assay with SF-295 CNS, -93% (active); with SF-539 CNS, -98.1% (active). The growth was -82.2% (active) with UACC-257 melanoma and -79.8% (active) in the assay on M14 melanoma.

For `CCCCCCCCCCCC(=O)OC(C)C(=O)NCCCC` (centres undefined), the growth is 97.3% in the assay on NCI-H23 lung; 86% in the assay with NCI-H226 lung; 91.7% with NCI-H322M lung; 94% with HOP-62 NSCLC; 105% in the assay on NCI-H460 lung; 98.1% in the assay on HOP-92 NSCLC. The growth in the assay on NCI-H522 lung was 104%; with A549/ATCC NSCLC it was 98.8%; in the assay on 786-0 renal, 101%; in the assay with COLO 205 colon it was 109%; in the assay on DU-145 prostate, 105%; in the assay with K-562 leukemia, 94.1%. Besides, the growth in the assay with MALME-3M melanoma was 96.4%; with MDA-MB-231 breast, 113%; with RXF 393 renal, 107%; with SF-268 CNS, 101%; in the assay on SF-295 CNS, 102%; in the assay on SF-539 CNS it was 108%. In addition, the growth in the assay on UACC-257 melanoma is 96.4%; with M14 melanoma, 105%.
